From PubChem BioAssay
Pf Dd2 inh = inhibitors of Plasmodium falciparum Dd2 growth; P. falciparum Dd2 growth, SYBR Green, 72 h; hits give low values; activity change, % at 10 µM; actives 2.3% (n = 94,000); AID 1159554; in the data active = activity change below about -80%; inconclusive = no clear call, values can overlap the other calls
C diff HTS = C. difficile growth inhibition | Clostridium difficile clinical isolate growth, OD600, 24 h; hits give low values | growth activity, negative = inhibition, % at 16 µg/mL (by protocol) | actives 0.25% (n = 86,000);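 active = mean growth activity at or below -80% and every replicate also at or below -80%; inconclusive = mean at or below -80% but some replicate above -80%; inactive = mean growth activity above -80%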;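 also: 0% = DMSO wells and -100% = levofloxacin 16 µg/mL wells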
T cruzi growth-1 = blocks T. cruzi growth in NIH3T3 culture | T. cruzi beta-gal in NIH3T3, GalScreen luminescence, 90 h | inhibition, % at 8.34 µM | actives 5.9% (n = 77,000);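 active = mean inhibition above about 93%, with at least 55% of replicates each passing it, limit read from the data, passing the limit was not always enough; inconclusive = only one of those two conditions holds; inactive = neither condition holds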
T cruzi growth-2 = blocks T. cruzi growth in NIH3T3 host cells; shares compounds with T cruzi growth-1; T. cruzi beta-gal in NIH3T3, GalScreen luminescence, 90 h; inhibition, % at 8.35 µM; actives 72% (n = 5,600);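 active = mean replicate inhibition above about 95% and at least 55% of replicates individually reaching it, limit read from the data; inconclusive = only one of the two criteria is met; inactive = neither criterion is met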
T cruzi growth-3 = Trypanosoma cruzi proliferation inhibition; actives 21% (n = 5,600); shares compounds with T cruzi growth-1; inhibition, % at 2.09 µM; T. cruzi beta-gal in NIH3T3, GalScreen luminescence, 90 h;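 active = mean inhibition above about 95%, with at least 55% of replicates also reaching it, limit read from the data; inconclusive = meets just one of the two conditions; inactive = meets neither condition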;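 also: plate controls were neutral control median for no effect and positive control median for full effect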
3T3 cytotox = cytotoxicity in mouse NIH/3T3 fibroblasts. shares compounds with T cruzi growth-1. NIH/3T3 viability, CellTiter-Glo ATP luminescence, 90 h. cytotoxicity (signal decrease), % at 8.35 µM. actives 14% (n = 5,600). AID 651742;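 active = mean signal decrease across replicates above about 35% based on untreated-well scatter, with enough replicates individually passing, limit read from the data; inconclusive = no rule stated though some were filed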;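 also: 0% = median of neutral control wells and 100% = median of positive control wells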
NIH3T3 tox 2 = NIH/3T3 (mouse) viability loss | inhibition, % at 24.9 µM | actives 56% (n = 5,600) | NIH/3T3 viability, CellTiter-Glo ATP luminescence, 90 h | shares compounds with T cruzi growth-1;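 active = mean loss of cell viability signal at or above a set limit, and enough replicates individually reaching it; inconclusive = meets only the mean limit or only the replicate share; inactive = meets neither condition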;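 also: 0% = median of neutral control wells and 100% = median of positive control wells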
* marks the source's active call; other numbers are inactive results; ? = inconclusive; nt = no result given. In the library only some 6.7% were active in any assay of this set; here they are far more common.

SMILES | Pf Dd2 inh | C diff HTS | T cruzi growth-1 | T cruzi growth-2 | T cruzi growth-3 | 3T3 cytotox | NIH3T3 tox 2
Cc1noc(C)c1S(=O)(=O)Nc1ccc2c(c1)C(=O)N([C@H](C)CO)C[C@H](C)[C@H](CN(C)C(=O)NC1CCCCC1)OCCCC[C@@H](C)O2 | 5 | 0 | -1 | nt | nt | nt | nt
C[C@@H]1CCCCO[C@H](CN(C)C(=O)Nc2ccc(F)cc2)[C@@H](C)CN([C@H](C)CO)C(=O)c2cc(NC(=O)Nc3ccc(C(F)(F)F)cc3)ccc2O1 | -7 | 4 | ? | 105* | 101* | 16 | 24
COc1ccc(S(=O)(=O)N[C@H]2CC[C@H](CC(=O)O)O[C@@H]2CO)cc1 | -5 | 4 | 49 | nt | nt | nt | nt
C[C@@H](NC(=O)C[C@H]1CC[C@H]2[C@@H](COC[C@H](O)CN2C(=O)Nc2ccccc2)O1)c1ccccc1 | -20 | nt | -1 | nt | nt | nt | nt
CCN1[C@@H]2Cn3c(ccc(C4=CCCCC4)c3=O)[C@H]1[C@@H](C(=O)NCCc1ccncc1)[C@@H]2CO | 0 | 1 | 99* | -20 | 0 | -27 | -27
C[C@H](CO)N1C[C@H](C)[C@H](CN(C)Cc2ccc3c(c2)OCO3)Oc2ccc(NC(=O)Nc3cccc4ccccc34)cc2C1=O | 6 | 13 | 105* | ? | 104* | 32 | 67*
CO[C@H]1CN(C)C(=O)c2cc(NC(C)=O)ccc2OC[C@H](C)N(Cc2ccncc2)C[C@@H]1C | -78 | nt | -6 | nt | nt | nt | nt
COc1ccc(NC(=O)Nc2ccc3c(c2)C(=O)N([C@H](C)CO)C[C@H](C)[C@H](CN(C)C(=O)Nc2ccccc2)OCCCC[C@H](C)O3)cc1 | -44 | 0 | 50 | nt | nt | nt | nt
O=C(N[C@@H]1CC[C@H](CCNS(=O)(=O)c2ccc(F)cc2)O[C@H]1CO)c1cnccn1 | 11 | -3 | -27 | nt | nt | nt | nt
Cc1ccc(S(=O)(=O)N[C@H]2CC[C@H](CCn3cc(-c4cccc(F)c4)nn3)O[C@H]2CO)cc1 | 19 | 3 | -39 | nt | nt | nt | nt
CC=Cc1ccc2n(c1=O)C[C@@H]1[C@@H](CO)[C@H](C(=O)NCc3ccccc3)N(C)[C@H]21 (mixture of isomers) | 11 | 2 | 88 | nt | nt | nt | nt
COc1ccc(C#Cc2ccc([C@H]3[C@@H](CO)N4C(=O)CN(C(=O)c5ccccc5)C[C@@H]34)cc2)cc1 | -23 | 1 | nt | nt | nt | nt | nt
O=C(Nc1cc(F)ccc1F)N1CCCCN2[C@@H](CO)[C@H](c3ccc(-c4ccncc4)cc3)[C@@H]2C1 | 10 | 6 | 69 | nt | nt | nt | nt
O=C(c1ccc(F)cc1)N1CCCCN2[C@H](C1)[C@H](c1ccc(/C=C/c3ccccc3)cc1)[C@@H]2CO | -13 | -5 | ? | ? | 35 | 22 | 103*
C[C@@H]1CCCCO[C@H](CN(C)Cc2ccc3c(c2)OCO3)[C@H](C)CN([C@H](C)CO)C(=O)c2cc(NC(=O)Nc3ccccc3)ccc2O1 | ? | 20 | 114* | ? | 103* | 10 | 104*
CO[C@@H]1CN(C)C(=O)c2ccc(NS(=O)(=O)c3cn(C)cn3)cc2OC[C@@H](C)N(C)C[C@H]1C | -4 | nt | 13 | nt | nt | nt | nt
N#C[C@@H]1[C@@H](c2ccc(C#Cc3ccccc3F)cc2)[C@H](CO)N1C(=O)C1CC1 | -26 | -8 | 104* | 103* | 93 | 10 | 19
C[C@@H]1CN([C@@H](C)CO)S(=O)(=O)c2ccc(C#CC(C)(C)O)cc2O[C@H]1CN(C)C(=O)C1CC1 | 28 | nt | 102* | -31 | -52 | 4 | 47*
COc1ccc(NC(=O)N(C)C[C@@H]2Oc3ccc(NC(=O)Nc4c(C)noc4C)cc3C(=O)N([C@H](C)CO)C[C@@H]2C)cc1 | 18 | -2 | 12 | nt | nt | nt | nt
C[C@H]1CCCCO[C@H](CN(C)C(=O)Nc2ccc(F)cc2)[C@@H](C)CN([C@@H](C)CO)C(=O)c2cc(NC(=O)c3ccccc3)ccc2O1 | -61 | -3 | 99* | 89 | 54 | 8 | ?
COCC(=O)N[C@@H]1CC[C@H](CC(=O)NCc2ccccc2OC)O[C@H]1CO | 5 | nt | -35 | nt | nt | nt | nt
Cc1ccc(-c2ccc3c(c2)O[C@@H](CN(C)Cc2ccc(F)cc2)[C@H](C)CN([C@@H](C)CO)S3(=O)=O)cc1 | -62 | 13 | ? | 96* | 103* | 63* | 105*
N#C[C@H]1[C@@H](c2ccccc2)[C@@H](CO)N1S(=O)(=O)c1ccc(-c2ccccc2)cc1 | -9 | 0 | 96* | 102* | 77 | 10 | 23
C[C@@H]1CN([C@H](C)CO)C(=O)c2cc(NC(=O)CCCCCC(=O)Nc3ccccc3N)ccc2O[C@H]1CN(C)S(=O)(=O)c1cn(C)cn1 | -19 | 0 | nt | nt | nt | nt | nt
C[C@@H]1CCCCO[C@H](CN(C)Cc2ccccc2)[C@H](C)CN([C@H](C)CO)C(=O)c2cc(NC(=O)Nc3ccc(C(F)(F)F)cc3)ccc2O1 | -72 | 22 | 80 | nt | nt | nt | nt
SMILES | Pf Dd2 inh | C diff HTS | T cruzi growth-1 | T cruzi growth-2 | T cruzi growth-3 | 3T3 cytotox | NIH3T3 tox 2
COc1ccccc1-c1ccc2n(c1=O)C[C@H]1[C@H](CO)[C@@H](C(=O)NC3CCC3)N(C(=O)C3CCC3)[C@@H]21 | nt | 0 | 59 | nt | nt | nt | nt
CC=Cc1ccc2n(c1=O)C[C@@H]1[C@@H](CO)[C@H](C(=O)N3CCOCC3)N(Cc3ccccc3)[C@H]21 (mixture of isomers) | -4 | 0 | 101* | 100* | 6 | 9 | 13
COCCNC(=O)C[C@H]1C[C@@H]2c3cc(NC(=O)Nc4ccc(F)cc4)ccc3O[C@@H]2[C@@H](CO)O1 | -11 | -1 | 6 | nt | nt | nt | nt
CC(C)NC(=O)N1C[C@H]2[C@@H](c3ccccc31)[C@H](CO)N2C(=O)c1ccccc1 | 13 | -3 | 28 | nt | nt | nt | nt
C[C@@H]1CN([C@@H](C)CO)C(=O)c2cc(NC(=O)C3CCCCC3)ccc2O[C@@H]1CN(C)S(=O)(=O)c1ccc(Cl)cc1 | 9 | 1 | 65 | nt | nt | nt | nt
O=C(C[C@@H]1C=C[C@@H](NS(=O)(=O)c2ccc(F)cc2)[C@H](CO)O1)NCc1ccccc1F | -2 | -3 | nt | nt | nt | nt | nt
CN1CCN(C(=O)c2cc3c(c(-c4cccc(-c5cccc(C(=O)N(C)C)c5)c4)n2)[C@@H](CCO)N([S@](=O)C(C)(C)C)C3)CC1 | 13 | nt | 25 | nt | nt | nt | nt
CO[C@@H](CN(C)Cc1cc(F)ccc1F)[C@@H](C)CN([C@H](C)CO)S(=O)(=O)c1ccc(F)cc1 | -40 | nt | 47 | nt | nt | nt | nt
C[C@H](CO)N1C[C@H](C)[C@H](CN(C)C(=O)C2CCC2)Oc2cc(Br)ccc2S1(=O)=O | 28 | nt | -47 | nt | nt | nt | nt
CN(C)C(=O)C[C@@H]1CC[C@H]2[C@H](COc3ccc(NC(=O)C4CCC4)cc3C(=O)N2C)O1 | -4 | 0 | nt | nt | nt | nt | nt
C[C@H](CO)N1C[C@H](C)[C@@H](CN(C)S(=O)(=O)c2cccc(C#N)c2)OCc2ccccc2-c2c(n(C)c3ccccc23)C1=O | 5 | 0 | 63 | nt | nt | nt | nt
O=C(Cc1ccccn1)NCC[C@H]1CC[C@H](NC(=O)Nc2ccc(Cl)cc2)[C@@H](CO)O1 | -10 | 7 | -54 | nt | nt | nt | nt
C[C@@H]1CCCCO[C@@H](CN(C)Cc2ccc(C(F)(F)F)cc2)[C@H](C)CN([C@@H](C)CO)C(=O)c2cc(NC(=O)Nc3cccc4ccccc34)ccc2O1 | -26 | 11 | 123* | 111* | 110* | 2 | 8
